Test [1] in a line: ATG_GRE_CIS: Attagene CIS-FACTORIAL HepG2 Assay for human Glucocorticoid Response Elements (GRE) (AID 2282947). To be noted: HepG2 GRE cis-reporter, Attagene multiplex mRNA; actives raise or lower the signal. The procedure, abridged: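 Following 24 h chemical exposure of transiently transfected HepG2 cells, total RNA was reverse-transcribed and reporter cDNA amplified, fluorescently labelled and sized by capillary electrophoresis. Signal gain or loss was fitted relative to DMSO vehicle.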

Test [2] in a line: ATG_ISRE_CIS: Attagene CIS-FACTORIAL HepG2 Assay for human Interferon Regulatory Factor 1 (IRF1) binding to an Interferon-Stimulated Response Element (ISRE) (AID 2282948). As to conditions: HepG2 ISRE cis-reporter (Attagene), mRNA transcription readout; actives raise or lower the signal. The procedure, abridged: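 Transiently transfected HepG2 cells carrying cis-element reporter units, dosed 24 hours. Reporter mRNA quantified by RT-PCR, fluorescent primer extension, HpaI digestion and capillary electrophoresis. Bidirectional fitting relative to DMSO.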

The nature of test [3]: ATG_M_32_CIS: Attagene CIS-FACTORIAL HepG2 Assay for M32 Transcription Factor (Internal Marker) (AID 2282949).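 Also: background control marker of the multiplexed CIS panel rather than a real target.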 To be noted: HepG2 Attagene cis-factorial M32 reporter, mRNA; actives raise or lower the signal. The essentials:
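HepG2 cells transiently transfected with multiplexed cis-regulated reporter units, dosed 24 h. Reporter mRNA quantified by RT-PCR, 6-FAM labelling, HpaI digestion and capillary electrophoresis; bidirectional fit vs DMSO.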

A short description of test [4]: ATG_M_06_CIS: Attagene CIS-FACTORIAL HepG2 Assay for M06 Transcription Factor (Internal Marker) (AID 2282950). To be noted: HepG2 Attagene CIS-FACTORIAL M06 internal marker reporter; actives raise or lower the signal. The essentials:
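Fluorescence-labelled RT-PCR products from cis-promoter reporter units, cut with HpaI and resolved by capillary electrophoresis, give the signal. Cells are human HepG2, dosed for 24 h. Serves as background control, fitted relative to DMSO.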

Test [5] deals with Hypoxia-inducible factor 1-alpha (Homo sapiens) (UniProt Q16665). Description: ATG_HIF1a_CIS: Attagene CIS-FACTORIAL HepG2 Assay for human Hypoxia Inducible Factor 1 (HIF1A) (AID 2282951). To be noted: HepG2 Attagene cis-factorial HIF1a reporter transcription; actives raise or lower the signal. The essentials:
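Transient MRTU transfection of human HepG2 liver cells, 24 h compound treatment, then total RNA isolation, oligo(dT) reverse transcription, PCR amplification, fluorescent labelling and capillary electrophoresis of reporter fragments. Gain or loss relative to DMSO.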

The target of test [6] is Hepatocyte nuclear factor 6 (Homo sapiens) (UniProt Q9UBC0). The test can be described thus: ATG_HNF6_CIS: Attagene CIS-FACTORIAL HepG2 Assay for human Hepatocyte Nuclear Factor 6 (HNF6) (AID 2282952). As to conditions: HepG2 Attagene cis-factorial HNF6 reporter transcription; actives raise or lower the signal. The procedure, abridged:
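HepG2, transient MRTU transfection (cis promoters); 24 h chemical exposure; total RNA → oligo(dT) RT → PCR → 6-FAM labelling → HpaI cut → CE; bidirectional fit vs DMSO.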

Test [7] deals with Heat shock factor protein 1 (Homo sapiens) (UniProt Q00613). Description: ATG_HSE_CIS: Attagene CIS-FACTORIAL HepG2 Assay for human Heat Shock Transcription Factor 1 (HSE) (AID 2282953). To be noted: HepG2 HSE cis-reporter, Attagene RNA transcription; actives raise or lower the signal. The procedure, abridged:
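After a 24 h incubation with test chemical, transfected HepG2 cells were harvested for RNA; reporter transcripts were measured by RT-PCR and capillary electrophoresis. Values reflect gain or loss of signal relative to DMSO.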

A short description of test [8]: ATG_MRE_CIS: Attagene CIS-FACTORIAL HepG2 Assay for human Metal Responsive Element (MRE) (AID 2282954). To be noted: HepG2 MRE cis-reporter transcription, Attagene multiplex; actives raise or lower the signal. The essentials: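 Step one: transfect HepG2 with cis-regulated reporter units. Step two: dose 24 h. Step three: isolate RNA, RT-PCR, 6-FAM label, HpaI digest, capillary electrophoresis. Fit bidirectionally to DMSO.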

For test [9], the target named is Paired box protein Pax-6 (Homo sapiens) (UniProt P26367). Description: ATG_Pax6_CIS: Attagene CIS-FACTORIAL HepG2 Assay for human Paired Box 6 (PAX6) (AID 2282956). To be noted: HepG2 CIS-FACTORIAL PAX6 reporter transcription, RNA readout; actives raise or lower the signal. The procedure, abridged:
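HepG2 cells transiently transfected with cis-promoter-driven multiplexed reporter units sensing endogenous transcription factor activity; 24 h chemical exposure. Reporter mRNA quantified by RT-PCR, 6-FAM labelling, HpaI digestion and capillary electrophoresis; bidirectional fit versus DMSO baseline.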

Test [10] in a line: ATG_PXRE_CIS: Attagene CIS-FACTORIAL HepG2 Assay for human Pregnane X Receptor Element (PXRE) (AID 2282957). As to conditions: HepG2 Attagene CIS-FACTORIAL PXRE reporter, mRNA; actives raise or lower the signal. The procedure, abridged: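 Transfect HepG2 with MRTUs (cis promoter elements); dose chemical, incubate 24 h; isolate RNA, RT with oligo(dT), PCR, 6-FAM label, HpaI cut, CE. Gain/loss fit vs DMSO.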

Test [11] can be described thus: ATG_PPRE_CIS: Attagene CIS-FACTORIAL HepG2 Assay for human Peroxisome Proliferator-activated Response Element (PPRE) (AID 2282958). To be noted: HepG2 PPRE cis-element reporter, Attagene transcription factor profiling; actives raise or lower the signal. The essentials:
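HepG2, transient MRTU transfection (cis promoter elements, endogenous TFs). 24 h dosing. RNA → oligo(dT) RT → PCR → 6-FAM primer extension → HpaI digest → CE. Bidirectional fit vs DMSO.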

Test [12] can be described thus: ATG_RORE_CIS: Attagene CIS-FACTORIAL HepG2 Assay for human RAR-related Orphan Receptor Element (RORE) (AID 2282959). As to conditions: HepG2 Attagene cis-factorial RORE reporter, mRNA; actives raise or lower the signal. The essentials: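 Transient MRTU transfection of human HepG2 liver cells (FuGene 6); 24 h compound exposure; TriZol RNA, oligo(dT) RT, PCR, FAM labeling, HpaI cut, CE fragment analysis. DMSO = negative control/baseline.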

Test [13] can be described thus: ATG_Sox_CIS: Attagene CIS-FACTORIAL HepG2 Assay for human SRY-box transcription factor (SOX) (AID 2282960). To be noted: HepG2 Attagene cis-factorial SOX reporter, mRNA; actives raise or lower the signal. The essentials:
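Endogenous factor activity in human liver HepG2 cells carrying transfected cis-regulated reporter units. RNA taken 24 h post-dose, reverse-transcribed, PCR-amplified and sized by capillary electrophoresis. Gain or loss of signal fitted relative to DMSO.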

Test [14] addresses Transcription factor Sp1 (Homo sapiens) (UniProt P08047). Description: ATG_Sp1_CIS: Attagene CIS-FACTORIAL HepG2 Assay for human Specificity Protein 1 (Sp1) (AID 2282961). As to conditions: HepG2 Sp1 cis-reporter transcription, actives raise or lower the signal. The essentials:
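Transient MRTU-transfected HepG2, 24 h compound exposure. Total RNA → oligo(dT) RT → PCR of reporter → 6-FAM primer extension → HpaI digest → CE. Endpoint fitted both directions vs DMSO.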

A short description of test [15]: ATG_SREBP_CIS: Attagene CIS-FACTORIAL HepG2 Assay for human Sterol Regulatory Element Binding (SREBP) (AID 2282962). As to conditions: HepG2 Attagene cis-factorial SREBP reporter, mRNA; actives raise or lower the signal. The essentials:
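HepG2 cells transiently transfected with multiplexed cis-promoter reporter units sensing endogenous transcription factors; reporter mRNA measured 24 h after dosing by RT-PCR, 6-FAM labeling, HpaI digestion and capillary electrophoresis. Bidirectional fit versus DMSO.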

Test [16] in a line: ATG_TA_CIS: Attagene CIS-FACTORIAL HepG2 Assay for human TA Basal Promoter (AID 2282964). As to conditions: HepG2 Attagene CIS-factorial TA basal promoter reporter; actives raise or lower the signal. The procedure, abridged:
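Multiplexed mRNA reporter assay, HepG2, 24 h. Reporter cDNA amplified, 6-FAM primer-extended, HpaI-cut, CE-sized; DMSO = negative control and baseline.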

Test [17] in a line: ATG_TCF_b_cat_CIS: Attagene CIS-FACTORIAL HepG2 Assay for human T-Cell-Factor with beta-catenin (TCF/b-cat) (AID 2282965). To be noted: HepG2 TCF/beta-catenin cis-reporter transcription, actives raise or lower the signal. The essentials: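 Using capillary electrophoresis as the read-out, labelled reporter cDNA fragments from transiently transfected HepG2 were sized and quantified. Exposure lasted 24 hours; activity in either direction was referenced to DMSO.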

Test [18] in a line: ATG_PBREM_CIS: Attagene CIS-FACTORIAL HepG2 Assay for human Phenobarbital-responsive Enhancer Module (PBREM) (AID 2282955). As to conditions: HepG2 PBREM cis-reporter, Attagene multiplexed transcription; actives raise or lower the signal. The essentials:
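Endogenous transcription factors in human liver HepG2 cells drive a PBREM cis-element reporter, whose transcript level after 24 h treatment is quantified by RT-PCR with capillary electrophoresis; activity fitted in both directions against DMSO.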

Test [19] deals with Signal transducer and activator of transcription 3 (Homo sapiens) (UniProt P40763). Description: ATG_STAT3_CIS: Attagene CIS-FACTORIAL HepG2 Assay for human Signal Transducer and Activator of Transcription 3 (STAT3) (AID 2282963). As to conditions: HepG2, Attagene cis-factorial STAT3 reporter transcription; actives raise or lower the signal. The essentials: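 Transcript-level reporter assay. HepG2 transient MRTU transfection, 24 h exposure, fluorescence detection after RT-PCR and CE; DMSO baseline.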

Active and inactive are the calls of the source. The calls were made as follows: active = hit-call score of the fitted dose curve at least 0.9, where 1 is the maximum; inactive = score below 0.9.

Sequence of Signal transducer and activator of transcription 3 (Homo sapiens) (P40763 whole entry, looked up): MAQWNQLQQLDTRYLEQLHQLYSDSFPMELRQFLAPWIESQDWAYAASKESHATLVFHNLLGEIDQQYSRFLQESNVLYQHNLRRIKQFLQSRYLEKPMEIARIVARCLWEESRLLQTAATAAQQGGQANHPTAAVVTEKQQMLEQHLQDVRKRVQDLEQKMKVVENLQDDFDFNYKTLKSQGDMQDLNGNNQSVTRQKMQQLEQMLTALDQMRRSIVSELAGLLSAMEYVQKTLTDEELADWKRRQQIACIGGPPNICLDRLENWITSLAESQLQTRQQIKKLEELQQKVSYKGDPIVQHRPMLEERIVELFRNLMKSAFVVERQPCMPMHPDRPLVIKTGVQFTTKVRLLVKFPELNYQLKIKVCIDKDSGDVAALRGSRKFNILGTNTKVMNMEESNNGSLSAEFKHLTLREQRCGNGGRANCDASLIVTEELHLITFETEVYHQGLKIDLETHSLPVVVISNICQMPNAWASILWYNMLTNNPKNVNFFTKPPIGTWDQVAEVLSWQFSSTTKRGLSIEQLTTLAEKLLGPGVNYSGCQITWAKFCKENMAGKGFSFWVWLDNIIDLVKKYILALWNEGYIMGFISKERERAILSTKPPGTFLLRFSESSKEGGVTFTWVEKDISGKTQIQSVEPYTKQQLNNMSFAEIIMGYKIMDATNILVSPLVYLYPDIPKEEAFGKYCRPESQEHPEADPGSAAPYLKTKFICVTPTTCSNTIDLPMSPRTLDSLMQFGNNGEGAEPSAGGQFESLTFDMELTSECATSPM
Sequence of Hypoxia-inducible factor 1-alpha (Homo sapiens) (Q16665 whole entry, looked up, the tested form may be a part): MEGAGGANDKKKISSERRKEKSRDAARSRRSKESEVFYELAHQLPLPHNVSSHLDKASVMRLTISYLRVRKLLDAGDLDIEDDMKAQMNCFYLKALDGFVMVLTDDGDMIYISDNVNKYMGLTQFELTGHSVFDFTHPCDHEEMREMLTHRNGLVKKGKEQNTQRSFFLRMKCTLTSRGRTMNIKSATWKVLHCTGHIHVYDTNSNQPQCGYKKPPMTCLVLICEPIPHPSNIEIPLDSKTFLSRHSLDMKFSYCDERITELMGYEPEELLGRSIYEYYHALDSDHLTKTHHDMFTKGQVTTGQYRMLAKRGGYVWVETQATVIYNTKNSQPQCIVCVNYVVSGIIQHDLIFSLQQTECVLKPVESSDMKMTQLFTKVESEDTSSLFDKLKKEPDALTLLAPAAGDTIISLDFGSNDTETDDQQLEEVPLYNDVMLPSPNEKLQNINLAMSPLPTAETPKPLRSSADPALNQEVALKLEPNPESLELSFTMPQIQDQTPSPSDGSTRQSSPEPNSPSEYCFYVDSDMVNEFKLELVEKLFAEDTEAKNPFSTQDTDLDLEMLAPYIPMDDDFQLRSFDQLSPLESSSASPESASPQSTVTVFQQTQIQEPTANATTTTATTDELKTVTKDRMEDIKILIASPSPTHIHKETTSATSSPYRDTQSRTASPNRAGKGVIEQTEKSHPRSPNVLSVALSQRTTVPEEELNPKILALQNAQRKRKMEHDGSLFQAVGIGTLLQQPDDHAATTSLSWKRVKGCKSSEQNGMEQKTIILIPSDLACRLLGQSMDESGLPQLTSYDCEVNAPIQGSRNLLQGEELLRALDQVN
Sequence of Transcription factor Sp1 (Homo sapiens) (P08047 whole entry, looked up): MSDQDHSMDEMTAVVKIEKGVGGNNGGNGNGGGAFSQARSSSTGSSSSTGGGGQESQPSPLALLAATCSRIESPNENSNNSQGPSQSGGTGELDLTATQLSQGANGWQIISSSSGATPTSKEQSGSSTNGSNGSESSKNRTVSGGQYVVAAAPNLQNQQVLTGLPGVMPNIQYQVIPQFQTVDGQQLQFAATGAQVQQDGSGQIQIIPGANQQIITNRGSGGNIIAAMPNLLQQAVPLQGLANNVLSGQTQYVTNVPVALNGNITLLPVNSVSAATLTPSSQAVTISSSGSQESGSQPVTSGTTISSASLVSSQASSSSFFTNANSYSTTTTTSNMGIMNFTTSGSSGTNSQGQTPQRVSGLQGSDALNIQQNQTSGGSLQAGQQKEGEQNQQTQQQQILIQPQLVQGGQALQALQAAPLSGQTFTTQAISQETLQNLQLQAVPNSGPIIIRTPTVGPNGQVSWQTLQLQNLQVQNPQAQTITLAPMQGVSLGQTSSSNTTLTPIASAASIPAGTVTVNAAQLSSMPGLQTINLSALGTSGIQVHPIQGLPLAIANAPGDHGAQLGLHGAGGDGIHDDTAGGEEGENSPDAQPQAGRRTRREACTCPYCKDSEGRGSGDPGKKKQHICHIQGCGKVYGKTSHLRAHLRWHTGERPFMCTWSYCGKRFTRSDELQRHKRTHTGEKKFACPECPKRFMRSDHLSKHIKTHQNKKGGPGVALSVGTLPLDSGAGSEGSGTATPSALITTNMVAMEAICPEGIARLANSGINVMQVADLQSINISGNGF
Sequence of Paired box protein Pax-6 (Homo sapiens) (P26367 whole entry, looked up): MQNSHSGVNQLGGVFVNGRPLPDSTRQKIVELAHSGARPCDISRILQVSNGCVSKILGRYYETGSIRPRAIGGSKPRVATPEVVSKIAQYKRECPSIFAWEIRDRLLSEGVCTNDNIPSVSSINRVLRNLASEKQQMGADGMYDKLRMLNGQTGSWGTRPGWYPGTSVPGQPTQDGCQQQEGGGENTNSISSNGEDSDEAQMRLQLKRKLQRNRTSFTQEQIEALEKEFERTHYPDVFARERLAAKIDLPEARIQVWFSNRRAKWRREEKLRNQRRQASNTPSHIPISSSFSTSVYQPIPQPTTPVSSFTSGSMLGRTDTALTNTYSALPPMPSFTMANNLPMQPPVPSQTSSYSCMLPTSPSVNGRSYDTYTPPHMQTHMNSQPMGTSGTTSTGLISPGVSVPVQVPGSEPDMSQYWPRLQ
Sequence of Hepatocyte nuclear factor 6 (Homo sapiens) (Q9UBC0 whole entry, looked up): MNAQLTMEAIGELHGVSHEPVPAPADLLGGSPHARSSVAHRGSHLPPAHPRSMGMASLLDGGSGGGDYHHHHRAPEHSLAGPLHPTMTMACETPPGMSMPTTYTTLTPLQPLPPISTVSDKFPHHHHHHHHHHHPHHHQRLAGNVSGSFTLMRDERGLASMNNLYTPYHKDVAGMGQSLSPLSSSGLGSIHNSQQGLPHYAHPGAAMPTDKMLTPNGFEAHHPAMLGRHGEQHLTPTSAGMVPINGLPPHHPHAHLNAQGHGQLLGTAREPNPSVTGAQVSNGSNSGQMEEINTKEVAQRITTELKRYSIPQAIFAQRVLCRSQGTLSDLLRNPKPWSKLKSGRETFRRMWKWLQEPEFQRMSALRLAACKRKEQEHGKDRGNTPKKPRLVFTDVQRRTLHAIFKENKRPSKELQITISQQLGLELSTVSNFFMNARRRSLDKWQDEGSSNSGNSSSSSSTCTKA
Sequence of Heat shock factor protein 1 (Homo sapiens) (Q00613 whole entry, looked up): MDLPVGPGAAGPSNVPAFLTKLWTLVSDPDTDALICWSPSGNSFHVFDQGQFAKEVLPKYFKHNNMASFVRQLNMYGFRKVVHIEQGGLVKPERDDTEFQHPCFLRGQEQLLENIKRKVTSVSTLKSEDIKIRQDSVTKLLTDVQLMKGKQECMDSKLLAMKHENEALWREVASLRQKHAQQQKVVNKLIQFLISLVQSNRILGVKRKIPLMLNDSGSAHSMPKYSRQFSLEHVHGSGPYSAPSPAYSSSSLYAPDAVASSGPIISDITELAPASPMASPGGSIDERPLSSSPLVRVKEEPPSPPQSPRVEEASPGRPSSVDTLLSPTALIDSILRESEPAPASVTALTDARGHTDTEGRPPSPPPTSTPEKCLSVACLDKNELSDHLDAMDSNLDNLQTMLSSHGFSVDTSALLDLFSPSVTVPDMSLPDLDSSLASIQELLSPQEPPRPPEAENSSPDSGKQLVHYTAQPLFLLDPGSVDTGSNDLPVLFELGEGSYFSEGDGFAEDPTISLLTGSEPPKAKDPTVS

With `C=C[C@@H](C)CCC=C(C)C`, the result in test [1], in test [2], in test [3], in test [4], in [5] and in test [6] was inactive. For the same compound, the outcome in test [7], in [8], in test [9], in [10], in [11] and in test [12] was inactive. For the same compound, the compound was classed as inactive in test [13], in test [14], in test [15], in [16] and in test [17].

Take `CC(C)CCCCCCCOC(=O)c1ccc(C(=O)OCCCCCCCC(C)C)c(C(=O)OCCCCCCCC(C)C)c1`: the outcome in test [1], in test [2], in test [3], in test [4], in [5] and in [6] was inactive. In addition, the compound was called inactive in test [7], in [18], in test [9], in test [11], in test [12] and in [13]. Further, the compound was classed as inactive in test [15], in test [16] and in test [17]. For the same compound, in test [10], the concentration at half-maximal activity (AC50) was 42.7 µM (active).

Turning to `CC(C)=CCC[C@](C)(O)[C@@H]1CC=C(C)CC1`, the result in test [1], in test [2], in test [3], in [4], in test [5] and in test [6] was inactive. Moreover, the result in test [8], in test [18], in test [9], in [12], in test [13] and in [14] was inactive. For the same compound, the call in [15], in [16] and in test [17] was inactive. The AC50 in [10] is 11.1 µM (active).

For the compound `CN1Cc2c(N)cccc2C(c2ccccc2)C1` (stereo unspecified), the result in test [1], in [2], in test [3], in test [4], in [6] and in test [7] was inactive. In addition, the call in [8], in [18], in test [9], in test [11], in [12] and in test [13] was inactive. The call in test [14], in test [15], in test [19], in test [16] and in [17] was inactive. The half-maximal activity concentration (AC50) in [10] is 6.9 µM (active).

For `CCCCCC(=O)OCCc1ccccc1`, the compound was called inactive in test [1], in test [2], in test [3], in test [4], in [5] and in test [6]. Besides, the call in test [7], in test [18], in test [9], in test [10], in [12] and in test [13] was inactive. Besides, the call in test [15], in test [19], in [16] and in test [17] was inactive.

`CCCCN`: the outcome in test [1], in [2], in test [3], in [4], in [5] and in [6] was inactive. The result in [8], in test [18], in test [9], in [10], in [11] and in test [12] was inactive. Further, the outcome in test [13], in [14], in test [15], in test [19], in [16] and in [17] was inactive.

For the compound `C=C[Si](OCC)(OCC)OCC`, the result in test [1], in [2], in [3], in test [4], in [5] and in [6] was inactive. For the same compound, the result in test [7], in test [8], in test [9], in [11], in test [12] and in test [13] was inactive. Also, the compound was called inactive in [14], in [15], in [19], in test [16] and in test [17]. In addition, in test [10], the AC50 was 5.48 µM (active).

Consider `CCCCCC=CCC(=O)OC`, for which the result in test [1], in test [2], in test [3], in [4], in [5] and in [6] was inactive. The compound was classed as inactive in [7], in test [8], in test [9], in test [12], in test [13] and in [14]. Further, the call in test [15], in test [19], in test [16] and in [17] was inactive. For the same compound, the half-maximal activity concentration (AC50) in [10] was 100 µM (active).

By AC50 is commonly meant the midpoint of the concentration-response curve, whichever way the signal moves.

The record behind these values is PubChem BioAssay (EPA / NIEHS).
